Laboratory results taken from PubChem BioAssay (NCATS).
Results filed as inconclusive are left out. Values without a mark were called inactive. Calls of active or inactive are those of the source. Calls come from the whole dose curve; as a rule, active = well fitted inhibition curve with a large enough effect; inconclusive = small, poorly fitted or top-dose-only effect; inactive = flat fitted curve, though single readings scatter.

molecular target: Calcium and integrin-binding protein 1 (Homo sapiens) (UniProt Q99828); test: Primary qHTS for Identification of Calcium Integrin Binding Protein 1 (CIB1) Competitor (AID 1508620); settings: CIB1-GST / FITC-alphaIIb peptide fluorescence polarization; series mostly up to 114 µM; activity change, negative = inhibition: at the top concentration;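 note: GST tagged CIB1 binding a fluorescein labelled alphaIIb integrin peptide tracer; top concentration of the series differs between compounds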
Method in brief: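 CIB1-GST (1 uM final) and compound incubated 15 min at room temperature before adding FITC-alphaIIb peptide tracer (100 nM final). Competition for binding read by fluorescence polarization (ex 480, em 540) after another 15 min at room temperature.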
% is set by controls: 0 for no effect and ±100 for the full control effect.

Calcium and integrin-binding protein 1 (Homo sapiens), sequence (Q99828 whole entry, looked up): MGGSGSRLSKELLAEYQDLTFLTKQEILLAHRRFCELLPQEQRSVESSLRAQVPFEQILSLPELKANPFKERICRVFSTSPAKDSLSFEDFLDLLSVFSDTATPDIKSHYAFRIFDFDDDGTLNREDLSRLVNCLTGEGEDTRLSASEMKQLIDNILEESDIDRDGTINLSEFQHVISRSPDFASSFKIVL

Row | SMILES | activity change, negative = inhibition [%] | Potency
1 | O=S1(=O)N=C(Oc2ccccc2F)c2ccccc21 | -2.86 | 
2 | O=C(NNC(=O)c1cc2ccccc2[nH]1)OCc1ccccc1 | 0.809 | 
3 | c1cc2c(cc1CNc1ccc(N3CCCCC3)cc1)OCO2 | -8.68 | 
4 | NC(=O)C1CCN(c2nc(-c3ccc(Oc4ccccc4)cc3)cs2)CC1 | -0.992 | 
5 | COc1ccc(-n2c(C)c(C(C)=O)c3ccccc32)cc1 |  | inactive
6 | CCC(=O)NC(c1cc(Cl)c2ccccc2c1O)C1CC1 (configuration not stated) | 1.07 | 
7 | Cc1ccc(-n2c(=O)ccc(=O)n2CC(=O)NCCc2ccccc2)cc1 | 5.84 | 
8 | Cc1ccc(NS(=O)(=O)c2ccc3c(c2)CC(=O)N3C)cc1C | 3.74 | 
9 | O=C1CCCC2=C1C(c1[nH]ncc1Cl)NC(=NCCc1cccnc1)N2 (configuration not stated) | -0.64 | 
10 | O=c1c2ccccc2nc2sc(Nc3cccc4ccccc34)nn12 | 3.85 | 
11 | COc1cccc(-c2no[n+]([O-])c2C#N)c1 | -0.338 | 
12 | O=C(Nc1ccc(Cl)c([N+](=O)[O-])c1)Nc1nnc(C2CCCCC2)s1 | -0.73 | 
13 | COC(=O)c1sc2c(c1-c1nc3ccccc3s1)CCNC2 | 1.45 | 
14 | Cc1cc(C)nc(NC(=S)N2CCN(c3cc(Cl)cc(Cl)c3)CC2)c1 | -8.39 | 
15 | CN(C)[S+](=O)([O-])c1ccc(-c2cncc(NC(=O)c3cccs3)c2)cc1 | -1.81 | 
16 | CN1CCN(c2ccc(NC(=O)c3cccs3)cn2)CC1 | -14.8 | 
17 | Cc1ccc(OCCn2c(CCNC(=O)OC(C)(C)C)nc3ccccc32)cc1 | 1.28 | 
18 | C(=Nc1cccnc1)c1cccs1 | 1.85 | 
19 | Fc1ccc(-c2ccc(CNc3nc(-c4ccccc4C(F)(F)F)nc4ccccc34)cc2)cc1 | 2.02 | 
20 | O=[S+]([O-])(c1c(F)cccc1F)N1CCN([S+](=O)([O-])c2cccc3nonc23)CC1 | -0.115 | 
21 | CC(=O)Nc1cccc(S(=O)(=O)N2CCCN(S(=O)(=O)c3ccc4c(c3)OCCO4)CC2)c1 | -5.67 | 
22 | O=C(Nc1ccccc1)C1CCN(c2nc(-c3ccc(Br)cc3)cs2)CC1 | 2.44 | 
